PubChem BioAssay (NCATS)
Records with an inconclusive call do not appear. Calls of active or inactive are those of the source. Unless noted, calls follow the shape of the dose curve; as a rule, active = well fitted curve in the direction sought with a large enough effect; inconclusive = small, poorly fitted or top-dose-only effect, or another doubt; inactive = no such curve, though single readings can be large; an effect the other way counts as inactive or inconclusive.

Legend:
[1] = target: Voltage-gated inwardly rectifying potassium channel KCNH2 (Homo sapiens) (UniProt Q12809); experiment: qHTS Assay for Small Molecule Inhibitors of the Human hERG Channel Activity (AID 588834);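 also: lower thallium flux fluorescence means stronger hERG block; nearly all actives have a fitted effect of over 50% in size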; also: potency is read from the fitted curve at half-maximal effect
Outline: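 hERG-BacMam U2OS, 2000 cells/well; 0.7X FluxOR loading 1 hr RT dark; cpd ~10 min 37 °C; stim buffer; FDSS fluorescence 2 min @ 1 s; AC50 Hill fit.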

[2] = target: Glutaminase kidney isoform, mitochondrial (Homo sapiens) (UniProt O94925); experiment: qHTS for Inhibitors of Glutaminase (GLS): LOPAC Validation (AID 624146); also: nearly all actives have a fitted effect of over 60% in size; also: potency is read from the fitted curve at half-maximal effect
Outline: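 hKGA; 45 mM KH2PO4 pH 8.2 + 0.02% Tween-20; cpd via pin tool; 1 mM Gln soln; GluOx/HRP/Amplex Red; RT 30 min; fluor. t0 & final.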

[3] = qHTS of Trypanosoma Brucei Inhibitors: LOPAC Validation (AID 624147); also: 0% is about no effect
Outline: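 In this concentration-response screen, enzyme-free wells defined baseline while DMSO plates tracked drift. Each reaction combined TbPYK, substrate, compound and 130 uM ADP for 45 min at room temperature. Kinase-Glo Plus luminescence gave the signal.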

[4] = target: Glucagon-like peptide 1 receptor (Homo sapiens) (UniProt P43220); experiment: qHTS of GLP-1 Receptor Agonists: LOPAC Validation (AID 624148);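 also: 0% is about no effect; higher luminescence signal means agonism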
Outline: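 HEK293 cells stably co-expressing GLP-1R and a cAMP-responsive luciferase reporter, plated 12 hours before compound, then incubated 4-6 hr at 37 deg C. Luminescence read 12 min after detection reagent.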

[5] = qHTS of Nrf2 Activators: LOPAC Validation (AID 624149); also: 0% is about no effect
Outline: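 ARE reporter activation measured in AREc32 firefly luciferase cells after 24 hr compound exposure; Steady-Glo luminescence.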

[6] = HTS Assay for Allosteric Antagonists of the Human D2 Dopamine Receptor: Hit Validation in HTRF (AID 624455);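 also: stable D1 dopamine receptor cell line scored for blocking the D1 response; % is scaled to controls: 0 for no effect and ±100 for the full control effect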
Outline: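 Signal from an HTRF read-out in D1-expressing stable cells gave hit activity as inhibition of the D1 response.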

[7] = qHTS assay for small molecule agonists of the antioxidant response element (ARE) signaling pathway (AID 651741; active = well fitted activation curve with a large enough effect in the signal ratio; the % refers to the signal ratio; also: % of control where 0% means no effect)
Outline: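 HepG2 ARE-bla cells plated at 2,000 cells/well and incubated 5 h at 37 C/5% CO2 received 23 nL compound in DMSO. After 16 h at 37 C, LiveBLAzer B/G FRET substrate was applied for 2 h at room temperature and fluorescence read.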

[8] = qHTS assay for small molecule activators of the nuclear factor-kappa B (NF-kB) signaling pathway (AID 651749; active = well fitted activation curve with a large enough effect in the signal ratio; the % refers to the signal ratio; also: series mostly up to about 77 µM; % of control where 0% means no effect); details: NF-kB-bla ME-180 cells, beta-lactamase FRET ratio, 16 h; stronger effect = higher value
Outline: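 Incubation lasted 16 hr at 37C in 5% CO2 after 23 nL compound addition to ME-180 NF-kB-bla cells. Activation appears as beta-lactamase-mediated FRET loss.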

[9] = qHTS assay for small molecule disruptors of the mitochondrial membrane potential - 1 hr assay (AID 651754; calls by dose curve; also: % is scaled to controls: 0 for no effect and ±100 for the full control effect; nearly all actives have a fitted effect of over 35% in size)
Outline: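 Steps: seed HepG2 cells and let attach overnight; pin-transfer compound or vehicle; incubate 1 hr at 37C; add Mito-MPS dye for 30 min; read two-channel fluorescence for monomer and aggregate forms.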

[10] = qHTS assay for small molecule disruptors of the mitochondrial membrane potential - 5 hr assay (AID 651755; calls by dose curve; also: % is scaled to controls: 0 for no effect and ±100 for the full control effect; nearly all actives have a fitted effect of over 40% in size)
Outline: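 HepG2 cells (2,000/well), attached overnight, exposed to compound 5 hr at 37C, then Mito-MPS dye 30 min. Fluorescence read for monomers (490/535 nm) and aggregates (540/590 nm).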

[11] = target: Tumor necrosis factor (Homo sapiens) (UniProt P01375); experiment: qHTS assay to identify small molecules that stimulate Tumor Necrosis Factor-alpha (TNF-alpha) secretion (AID 651757; active = well fitted curve in the direction sought with a large enough effect in the signal ratio; the % refers to the signal ratio; also: 0% is about no effect)
Outline: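 Secreted TNF-alpha from compound-treated THP-1 cells (17 hrs, 37 C) was quantified with a homogeneous time-resolved fluorescence antibody assay.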

[12] = qHTS assay for environmental chemicals that activate the Aryl hydrocarbon Receptor (AhR) signaling pathway (AID 651777); details: 1A2-DRE human hepatoma cells, luciferase, 24 h; stronger effect = higher value; also: % of control where 0% means no effect; nearly all actives have a fitted effect of over 15% in size
Outline: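 Induction of CYP1A2 transcription through AhR is detected by luciferase in 1A2-DRE hepatoma cells. Compounds or DMSO act for 24 hr at 37 C before a 30 min One-Glo step at room temperature.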

[13] = target: Peroxisome proliferator-activated receptor alpha (Homo sapiens) (UniProt Q07869); experiment: qHTS assay for small molecule agonists of the peroxisome proliferator-activated receptor alpha (PPARalpha) signaling pathway (AID 651778); details: PathHunter PPARalpha complementation, chemiluminescence, 6 h; max response: stronger effect = higher value; also: % of control where 0% means no effect
Outline: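 Enzyme-fragment complementation assay in which ligand-bound PPARalpha translocates and forms an active enzyme that generates chemiluminescence. Cells were plated overnight, exposed to compound for 6 hr at 37 C, and then given detection reagent for 60 min at room temperature.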

Chain of Glucagon-like peptide 1 receptor (Homo sapiens) (P43220 whole entry, looked up): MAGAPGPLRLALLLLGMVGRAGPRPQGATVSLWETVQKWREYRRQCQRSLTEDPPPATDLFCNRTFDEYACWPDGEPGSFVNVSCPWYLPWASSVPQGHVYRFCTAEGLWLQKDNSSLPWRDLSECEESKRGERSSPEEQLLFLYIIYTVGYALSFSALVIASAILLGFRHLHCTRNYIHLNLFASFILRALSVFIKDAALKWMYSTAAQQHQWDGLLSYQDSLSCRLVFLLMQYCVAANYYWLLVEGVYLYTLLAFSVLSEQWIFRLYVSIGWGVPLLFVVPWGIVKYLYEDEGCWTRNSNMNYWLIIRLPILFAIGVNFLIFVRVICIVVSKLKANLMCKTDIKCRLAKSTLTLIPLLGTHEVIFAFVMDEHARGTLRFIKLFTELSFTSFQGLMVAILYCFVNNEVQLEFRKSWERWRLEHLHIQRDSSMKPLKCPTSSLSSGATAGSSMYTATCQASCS
Chain of Glutaminase kidney isoform, mitochondrial (Homo sapiens) (O94925 whole entry, looked up, canonical isoform): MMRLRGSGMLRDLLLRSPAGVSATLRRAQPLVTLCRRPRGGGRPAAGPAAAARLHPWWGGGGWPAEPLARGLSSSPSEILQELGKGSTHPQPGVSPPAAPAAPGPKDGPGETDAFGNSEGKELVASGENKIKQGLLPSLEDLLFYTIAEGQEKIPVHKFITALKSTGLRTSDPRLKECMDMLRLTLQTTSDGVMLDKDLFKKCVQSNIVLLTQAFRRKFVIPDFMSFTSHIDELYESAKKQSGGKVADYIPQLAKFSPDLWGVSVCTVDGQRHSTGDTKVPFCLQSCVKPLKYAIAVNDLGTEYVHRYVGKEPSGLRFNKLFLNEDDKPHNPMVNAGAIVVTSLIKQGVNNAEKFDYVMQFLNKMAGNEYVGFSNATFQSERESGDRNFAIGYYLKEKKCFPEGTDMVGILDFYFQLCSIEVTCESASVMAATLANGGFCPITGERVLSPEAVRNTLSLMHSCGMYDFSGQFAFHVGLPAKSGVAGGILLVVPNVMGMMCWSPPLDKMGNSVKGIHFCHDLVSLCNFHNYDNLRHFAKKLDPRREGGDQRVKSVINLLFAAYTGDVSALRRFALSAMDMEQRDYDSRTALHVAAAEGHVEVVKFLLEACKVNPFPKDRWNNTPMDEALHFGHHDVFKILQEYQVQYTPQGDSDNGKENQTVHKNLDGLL
Chain of Voltage-gated inwardly rectifying potassium channel KCNH2 (Homo sapiens) (Q12809 whole entry, looked up): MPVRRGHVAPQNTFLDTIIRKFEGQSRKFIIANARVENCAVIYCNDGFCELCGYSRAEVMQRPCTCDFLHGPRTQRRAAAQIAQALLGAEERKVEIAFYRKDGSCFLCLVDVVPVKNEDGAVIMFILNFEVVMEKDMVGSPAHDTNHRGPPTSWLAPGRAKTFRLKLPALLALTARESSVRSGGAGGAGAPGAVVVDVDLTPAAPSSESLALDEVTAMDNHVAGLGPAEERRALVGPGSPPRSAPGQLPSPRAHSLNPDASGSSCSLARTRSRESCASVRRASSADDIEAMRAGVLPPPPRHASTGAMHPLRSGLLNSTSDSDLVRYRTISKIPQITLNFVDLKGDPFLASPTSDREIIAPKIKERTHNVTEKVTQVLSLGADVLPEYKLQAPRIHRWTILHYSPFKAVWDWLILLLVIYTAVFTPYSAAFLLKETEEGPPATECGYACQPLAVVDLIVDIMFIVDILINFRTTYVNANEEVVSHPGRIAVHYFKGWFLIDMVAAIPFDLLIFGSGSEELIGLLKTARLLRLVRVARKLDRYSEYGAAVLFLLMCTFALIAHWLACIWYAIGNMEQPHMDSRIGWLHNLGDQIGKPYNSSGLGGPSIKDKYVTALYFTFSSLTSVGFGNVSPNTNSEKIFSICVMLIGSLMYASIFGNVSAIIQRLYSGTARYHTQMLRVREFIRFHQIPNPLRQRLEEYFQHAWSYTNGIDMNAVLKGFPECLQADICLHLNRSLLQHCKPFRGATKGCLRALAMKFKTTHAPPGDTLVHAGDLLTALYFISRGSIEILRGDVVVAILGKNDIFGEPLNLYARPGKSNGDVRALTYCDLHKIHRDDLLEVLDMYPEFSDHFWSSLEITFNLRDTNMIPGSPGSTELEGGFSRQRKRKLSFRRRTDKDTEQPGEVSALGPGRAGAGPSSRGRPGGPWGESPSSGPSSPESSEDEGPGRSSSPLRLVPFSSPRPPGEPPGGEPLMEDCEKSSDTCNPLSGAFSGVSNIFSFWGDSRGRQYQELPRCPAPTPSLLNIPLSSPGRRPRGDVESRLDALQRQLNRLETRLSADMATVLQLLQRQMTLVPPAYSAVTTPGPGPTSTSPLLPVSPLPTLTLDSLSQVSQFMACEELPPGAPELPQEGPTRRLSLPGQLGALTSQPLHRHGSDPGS
Chain of Tumor necrosis factor (Homo sapiens) (P01375 whole entry, looked up): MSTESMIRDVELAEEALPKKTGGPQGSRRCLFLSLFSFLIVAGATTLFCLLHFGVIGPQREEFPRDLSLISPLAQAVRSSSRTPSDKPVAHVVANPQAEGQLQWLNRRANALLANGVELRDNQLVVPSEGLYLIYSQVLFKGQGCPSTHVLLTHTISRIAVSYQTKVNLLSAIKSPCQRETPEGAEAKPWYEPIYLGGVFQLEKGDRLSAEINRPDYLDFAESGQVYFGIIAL
Chain of Peroxisome proliferator-activated receptor alpha (Homo sapiens) (Q07869 whole entry, looked up, the tested form may be a part): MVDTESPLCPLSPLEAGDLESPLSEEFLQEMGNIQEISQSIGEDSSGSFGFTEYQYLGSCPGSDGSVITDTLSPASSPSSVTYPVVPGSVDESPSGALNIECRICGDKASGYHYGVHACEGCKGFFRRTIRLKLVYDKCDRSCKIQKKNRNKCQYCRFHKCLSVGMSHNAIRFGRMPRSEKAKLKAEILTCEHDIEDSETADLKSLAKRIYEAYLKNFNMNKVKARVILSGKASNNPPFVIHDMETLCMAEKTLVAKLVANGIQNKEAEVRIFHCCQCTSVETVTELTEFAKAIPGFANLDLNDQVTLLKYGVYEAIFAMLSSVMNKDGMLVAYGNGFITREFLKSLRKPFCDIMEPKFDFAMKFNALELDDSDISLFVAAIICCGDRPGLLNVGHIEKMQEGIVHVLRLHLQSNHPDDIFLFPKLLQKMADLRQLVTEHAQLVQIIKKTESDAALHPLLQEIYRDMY

CSC(N)=NCCC[C@H](N)C(=O)O
inactive: Potency [1] | Potency [2] | Potency [3] | Potency [4] | Potency [5] | Potency [6]

C[N+](C)(C)CC=O
inactive: Potency [1] | Potency [2] | Potency [3] | Potency [4] | Potency [5] | Potency [6]

O=c1ccn([C@@H]2O[C@H](COP(=O)(O)OP(=O)(O)O)[C@@H](O)[C@H]2O)c(=O)[nH]1
inactive: Potency [1] | Potency [2] | Potency [3] | Potency [4] | Potency [5] | Potency [6]

CC(N)(Cc1ccc(O)cc1)C(=O)O (centres undefined)
inactive: Potency [1] | Potency [2] | Potency [3] | Potency [4] | Potency [5] | Potency [6]

CC(=O)[C@H]1CCC2C3CC=C4C[C@@H](OS(=O)(=O)O)CC[C@]4(C)C3CC[C@@]21C (some centres undefined)
inactive: Potency [1] | Potency [2] | Potency [3] | Potency [4] | Potency [5] | Potency [6]

CC(N)(Cc1ccc(O)c(O)c1)C(=O)O (centres undefined)
inactive: Potency [1] | Potency [2] | Potency [3] | Potency [4] | Potency [5] | Potency [6]

CO/N=C(\C(=O)N[C@@H]1C(=O)N2C(C(=O)O)=C(CSc3nc(=O)c(O)nn3C)CSC12)c1csc(N)n1 (some centres undefined)
inactive: Potency [1] | Potency [2] | Potency [3] | Potency [4] | Potency [5] | Potency [6]

c1ccc(CN2CCC3(CCCc4ccccc43)CC2)cc1
inactive: Potency [2] | Potency [3] | Potency [4] | Potency [5] | Potency [6]
active: Potency [1] 3.98 µM

O=C1NC(=O)c2cc(Nc3ccccc3)c(Nc3ccccc3)cc21
active: Potency [1] 12.6 µM | Potency [2] 2.51 µM
inactive: Potency [3] | Potency [4] | Potency [5] | Potency [6]

NC(N)=NC(N)=Nc1cccc(Cl)c1
active: Potency [1] 8.91 µM
inactive: Potency [2] | Potency [3] | Potency [4] | Potency [5] | Potency [6]

O=C(OCCN1CCOCC1)C1(c2ccccc2)CCCCC1
inactive: Potency [1] | Potency [2] | Potency [3] | Potency [4] | Potency [5] | Potency [6]

C[C@H](NC(=O)/C(C#N)=C/c1ccc(O)c(O)c1)c1ccccc1
inactive: Potency [1] | Potency [3] | Potency [4] | Potency [5] | Potency [6]
active: Potency [2] 0.794 µM

O=C(O)C1=CCCNC1
inactive: Potency [1] | Potency [2] | Potency [3] | Potency [4] | Potency [5] | Potency [6]

CCCCCCC/C=C\CCCCCCCCC(=O)O
inactive: Potency [1] | Potency [2] | Potency [3] | Potency [4] | Potency [5] | Potency [6]

Nc1ncnc2c1ncn2C1CCCC1
inactive: Potency [1] | Potency [2] | Potency [3] | Potency [4] | Potency [5] | Potency [6]

CC(C)(C)c1cc(/C=C(\C#N)C(N)=S)cc(C(C)(C)C)c1O
inactive: Potency [3] | Potency [4] | Potency [5] | Potency [6]
active: Potency [1] 11.2 µM | Potency [2] 4.47 µM

CCN(CC)CCCCCCCCOC(=O)c1cc(OC)c(OC)c(OC)c1
active: Potency [1] 11.2 µM
inactive: Potency [2] | Potency [3] | Potency [4] | Potency [5] | Potency [6]

COc1ccc(C(=O)NCc2cccnc2)cc1C(=O)NCc1cccnc1
inactive: Potency [1] | Potency [2] | Potency [3] | Potency [4] | Potency [5] | Potency [6]

O=C(O)[C@H]1NCCC[C@H]1C(=O)O
inactive: Potency [1] | Potency [2] | Potency [3] | Potency [4] | Potency [5] | Potency [6]

NC1(C(=O)O)CCCCC1
inactive: Potency [1] | Potency [2] | Potency [3] | Potency [4] | Potency [5] | Potency [6]

O=C(c1ccc2c(c1)OCCO2)N1CCCCC1
inactive: Potency [1] | Potency [2] | Potency [3] | Potency [4] | Potency [5] | Potency [6]

CC1CNCCN1S(=O)(=O)c1cccc2cnccc12 (centres undefined)
inactive: Potency [1] | Potency [2] | Potency [3] | Potency [4] | Potency [5] | Potency [6]

O=c1onc2cnc3ccccc3n12
active: Potency [2] 7.08 µM
inactive: Potency [1] | Potency [3] | Potency [4] | Potency [5] | Potency [6]

C=CC[C@H](N)C(=O)O
inactive: Potency [1] | Potency [2] | Potency [3] | Potency [4] | Potency [5] | Potency [6]

Nc1ncnc2c1ncn2C1CCCO1 (centres undefined)
inactive: Potency [1] | Potency [2] | Potency [3] | Potency [4] | Potency [5] | Potency [6]

NCCC1CCCC(CCN)N1 (centres undefined)
inactive: Potency [1] | Potency [2] | Potency [3] | Potency [4] | Potency [5] | Potency [6]

NC(=O)c1ccccc1
inactive: Potency [1] | Potency [2] | Potency [3] | Potency [4] | Potency [5] | Potency [6] | Potency [7] | activation [8] 1.72% | outcome [9] | outcome [10] | outcome [11] | activation [12] 0.0429% | max response [13] 0.54%
